# Measured values reported in the supplement of paper PMC12350171.
# Counter-ions that a name gives are not always drawn. Unmarked numbers belong to inactive results.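 The calls were made as follows: active = AUC significantly below DMSO controls by Student t-fit with adjusted P under 0.01; inactive = not significantly reduced.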
# System: Vibrio cholerae
# Assay: growth AUC normalised to DMSO control (fraction of control); higher = less growth inhibition, active = hit call of the paper
# Details: 20 µM
# Summary of the method: (§1)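 Pathogens passaged twice anaerobically were inoculated at a starting OD578 of 0.01 into pre-reduced mGAM plates with drug at 20 μM and 1% DMSO, sealed with breathable membranes. Haemophilus parainfluenzae medium was supplemented with hemin and NAD. OD578 was read hourly for 24 h, with three biological replicates. Growth-curve AUC was computed by the trapezoidal rule up to the exponential-to-stationary transition and normalised to DMSO controls on the same plate.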
row,Compound,growth AUC normalised to DMSO control
1,Cc1scc2c1N(C(=O)CN1CCN(C)CC1)c1ccccc1NC2=O [Telenzepine dihydrochloride],1.01
2,CCCCN(CCCC)CCC(O)c1cc2c(Cl)cc(Cl)cc2c2cc(C(F)(F)F)ccc12 (stereo not given) [Halofantrine hydrochloride],1.06
3,CCN1CCCC1CNC(=O)c1cc(S(=O)(=O)CC)c(N)cc1OC (stereo not given) [Amisulpride],1.01
4,Clc1ccc(CCC(Cn2ccnc2)Sc2c(Cl)cccc2Cl)cc1 (stereo not given) [Butoconazole nitrate],0.98
5,CCn1nc(C(=O)O)c(=O)c2cc3c(cc21)OCO3 [Cinoxacin],0.0544 (active)
6,CCC1(c2ccccc2)NC(=O)N(C)C1=O (stereo not given) [Mephenytoin],1.02
7,CCCN(CCC)C(=O)C(CCC(=O)O)NC(=O)c1ccccc1 (stereo not given) [Proglumide],1.05
8,O=C1NCC2(CCN(CCc3ccccc3)CC2)O1 [Fenspiride hydrochloride],0.994
9,CC(c1cc2ccccc2s1)N(O)C(N)=O (stereo not given) [Zileuton],1
10,c1ccc2c(c1)CCCC2C1=NCCN1 (stereo not given) [Tetrahydrozoline hydrochloride],0.991

# System: Yersinia pseudotuberculosis
# Assay: as above
# Details: 20 µM
# Summary of the method: as §1
row,Compound,growth AUC normalised to DMSO control
1,Cn1c(=O)c2c(ncn2CC(O)CO)n(C)c1=O (stereo not given) [Diprophylline],1
2,CC(C)(C)NC[C@@H](O)COc1cccc2c1CCCC2=O [(+) Levobunolol hydrochloride],0.987
3,C[C@]12CCC(=O)C=C1CC[C@@H]1[C@@H]2[C@@H](O)C[C@@]2(C)[C@H]1CC[C@]2(O)C(=O)CO [Hydrocortisone],1.01
4,C#Cc1cccc(Nc2ncnc3cc(OCCOC)c(OCCOC)cc23)c1 [Erlotinib],0.995
5,O=C1CCC(N2C(=O)c3ccccc3C2=O)C(=O)N1 (stereo not given) [Thalidomide],0.988
6,CCOC(=O)C1=C(COCCN)NC(C)=C(C(=O)OC)C1c1ccccc1Cl (stereo not given) [Amlodipine],1.01
7,COc1ccc(CN(CCN(C)C)c2ccccn2)cc1 [Pyrilamine maleate],1.01
8,CN1CCCC(CC2c3ccccc3Sc3ccccc32)C1 (stereo not given) [Metixene hydrochloride],1
9,CC(C)/N=c1\cc2n(-c3ccc(Cl)cc3)c3ccccc3nc-2cc1Nc1ccc(Cl)cc1 [Clofazimine],1.03
10,NC(N)=Nc1nc(CSCC/C(N)=N/S(N)(=O)=O)cs1 [Famotidine],0.97
11,O=C1c2ccccc2C(=O)C1c1ccccc1 [Phenindione],0.983
12,CN1CCN2c3ccccc3Cc3ccccc3C2C1 (stereo not given) [Mianserine hydrochloride],0.956
13,CCN1C(=O)NC(c2ccccc2)C1=O (stereo not given) [Ethotoin],0.992
14,CC(=O)OCC(=O)[C@@]12OC3(CCCC3)O[C@@H]1C[C@H]1[C@@H]3CCC4=CC(=O)C=C[C@]4(C)[C@@]3(F)[C@@H](O)C[C@@]12C [Amcinonide],1.04
15,CCc1cccc(CC)c1NC(=O)CN(CC(=O)O)CC(=O)O [Etifenin],0.999
16,COc1ccc(C(Cl)=C(c2ccc(OC)cc2)c2ccc(OC)cc2)cc1 [Chlorotrianisene],1.01
17,CC(=O)c1ccc2c(c1)N(CCCN(C)C)c1ccccc1S2 [Acetopromazine maleate salt],0.949
18,CCN1CCCC(OC(=O)C(c2ccccc2)c2ccccc2)C1 (stereo not given) [Piperidolate hydrochloride],0.967
19,CCCCOc1ccc(CC(=O)NO)cc1 [Bufexamac],0.956
20,NC[C@@H]1O[C@H](O[C@H]2[C@@H](O)[C@H](O[C@@H]3[C@@H](O)[C@H](N)C[C@H](N)[C@H]3O[C@H]3O[C@H](CN)[C@@H](O)[C@H](O)[C@H]3N)O[C@@H]2CO)[C@H](N)[C@@H](O)[C@@H]1O [Neomycin sulfate],1

row,Compound,growth AUC normalised to DMSO control
1,COc1cc(C(=O)OCCCN2CCCN(CCCOC(=O)c3cc(OC)c(OC)c(OC)c3)CC2)cc(OC)c1OC [Dilazep dihydrochloride],0.989
2,NC1CCN(c2c(F)cc3c(=O)c(C(=O)O)cn(C4CC4)c3c2Cl)C1 (stereo not given) [Clinafloxacin],0.0284 (active)
3,CC(=O)O[C@H]1C[C@@]2(C)[C@@H](C[C@@H](O)[C@H]3[C@@]4(C)CC[C@@H](O)[C@@H](C)[C@@H]4CC[C@@]32C)/C1=C(\CCC=C(C)C)C(=O)O [Fusidic acid sodium salt],0.824 (active)
4,c1cnc(N2CCN(Cc3ccc4c(c3)OCO4)CC2)nc1 [Piribedil],1.01
5,O=C(CCCCC(=O)Nc1c(I)cc(I)c(C(=O)O)c1I)Nc1c(I)cc(I)c(C(=O)O)c1I [Iodipamide],1
6,COc1ccc2c(c1)C(=O)N(CCc1ccc(S(=O)(=O)NC(=O)NC3CCCCC3)cc1)C(=O)C2(C)C [Gliquidone],1
7,CC1(C)S[C@@H]2[C@H](NC(=O)[C@H](C(=O)O)c3ccsc3)C(=O)N2[C@H]1C(=O)O [Ticarcillin sodium],0.0593 (active)
8,CCOC(=O)/C=C(C)/C=C/C=C(C)/C=C/c1c(C)cc(OC)c(C)c1C [Etretinate],1
9,O=C(O)COCCN1CCN(C(c2ccccc2)c2ccc(Cl)cc2)CC1 (stereo not given) [Cetirizine dihydrochloride],0.981
10,CCN(CC)C(C)CN1c2ccccc2Sc2ccccc21 (stereo not given) [Ethopropazine hydrochloride],0.995
11,Cc1scc2c1N(C(=O)CN1CCN(C)CC1)c1ccccc1NC2=O [Telenzepine dihydrochloride],0.993
12,CCCCN(CCCC)CCC(O)c1cc2c(Cl)cc(Cl)cc2c2cc(C(F)(F)F)ccc12 (stereo not given) [Halofantrine hydrochloride],1.03
13,CCN1CCCC1CNC(=O)c1cc(S(=O)(=O)CC)c(N)cc1OC (stereo not given) [Amisulpride],0.99
14,Clc1ccc(CCC(Cn2ccnc2)Sc2c(Cl)cccc2Cl)cc1 (stereo not given) [Butoconazole nitrate],0.745
15,CCn1nc(C(=O)O)c(=O)c2cc3c(cc21)OCO3 [Cinoxacin],0.0459 (active)
16,CCC1(c2ccccc2)NC(=O)N(C)C1=O (stereo not given) [Mephenytoin],1.01
17,CCCN(CCC)C(=O)C(CCC(=O)O)NC(=O)c1ccccc1 (stereo not given) [Proglumide],1.02
18,O=C1NCC2(CCN(CCc3ccccc3)CC2)O1 [Fenspiride hydrochloride],0.971
19,CC(c1cc2ccccc2s1)N(O)C(N)=O (stereo not given) [Zileuton],0.931
20,c1ccc2c(c1)CCCC2C1=NCCN1 (stereo not given) [Tetrahydrozoline hydrochloride],0.996
